AmpC inh no detg – blocks E. coli AmpC beta-lactamase in detergent-free assay; AmpC nitrocefin hydrolysis, absorbance 480 nm, 0.0001% Triton; Potency, µM (highest dose often 57.1 µM), without a hit: at the top dose activity change, negative = inhibition, usual class: inhibitors; 330,000 compounds, 0.52% hits;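 note: plate controls were no compound for no effect and no enzyme for full effect; nearly all actives have a fitted effect of over 20% in size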
Target sequence (P00811 whole entry, looked up): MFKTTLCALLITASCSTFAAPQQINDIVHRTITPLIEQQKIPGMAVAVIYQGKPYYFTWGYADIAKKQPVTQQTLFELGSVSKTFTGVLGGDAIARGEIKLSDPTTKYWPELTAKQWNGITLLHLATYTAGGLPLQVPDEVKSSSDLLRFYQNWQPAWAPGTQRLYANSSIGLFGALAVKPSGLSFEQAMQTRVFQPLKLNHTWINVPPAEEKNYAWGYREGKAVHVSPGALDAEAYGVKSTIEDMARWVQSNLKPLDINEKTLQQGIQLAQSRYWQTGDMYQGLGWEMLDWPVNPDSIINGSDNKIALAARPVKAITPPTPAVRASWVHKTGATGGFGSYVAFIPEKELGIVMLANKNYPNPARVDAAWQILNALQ
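AmpC (5.3 nM in the dispensed reagent) in 20 mM phosphate pH 7.0 with 0.01% (detergent screen) or 0.0001% Triton X-100 was preincubated with compounds for 15 min at room temperature. Nitrocefin was then added from an 800 uM solution, and hydrolysis was followed at 480 nm.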
Pf growth 96h – inhibits malaria parasite growth, 96 h; Potency, µM (highest dose often 28.7 µM), without a hit: at the top dose activity change, negative = inhibition, most hits filed as inhibitors; 320,000 compounds, 6.9% hits; P. falciparum luciferase reporter growth, 96 h; note: % is set by controls: 0 for no effect and ±100 for the full control effect
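Cell-based qHTS: luciferase-tagged P. falciparum in erythrocytes (2% hematocrit, 0.05% parasitemia final) incubated with compounds for 96 hours, 37 C, 5% CO2; luciferase detection reagent then added and luminescence measured.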
AmpC detergent – AmpC beta-lactamase inhibition with detergent present | AmpC hydrolysis of nitrocefin, absorbance 480 nm, 0.01% Triton | Potency, µM (titrated, usually from 114 µM), for the others: at the top dose activity change, negative = inhibition, hits mostly inhibitors | AID 485294 | 370,000 compounds, 0.041% hits;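 note: 0% = no-compound wells and -100% = no-enzyme wells; nearly all actives have a fitted effect of over 25% in size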
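AmpC (5.3 nM in the dispensed reagent) in 20 mM phosphate pH 7.0 with 0.01% (detergent screen) or 0.0001% Triton X-100 was preincubated with compounds for 15 min at room temperature. Nitrocefin was then added from an 800 uM solution, and hydrolysis was followed at 480 nm.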
SARS PLpro yeast – inhibitors of SARS-CoV papain-like protease in yeast. S. cerevisiae expressing SARS-CoV PLpro, growth rescue. Potency, µM (series often up to 32.9 µM), for inactives: at the highest dose activity, positive = growth rescue, most hits filed as activators. 330,000 compounds, 0.19% hits. AID 485353; calls by dose curve; note: 0% is about no effect; nearly all actives have a fitted effect of over 55% in size
Sm TGR inh – inhibitors of Schistosoma mansoni thioredoxin glutathione reductase; purified TGR, DTNB reduction, TNB absorbance 405 nm; 360,000 compounds, 3% hits; Potency, µM (titrated, usually from 114 µM), without a hit: at the highest dose activity change, negative = inhibition, hits mostly inhibitors; Q962Y6; AID 485364; note: % is set by controls: 0 for no effect and ±100 for the full control effect; nearly all actives have a fitted effect of over 60% in size
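Kinetic colorimetric format: TGR-catalysed, NADPH-driven DTNB reduction monitored via TNB absorbance. Enzyme dispensed at 20 nM; compound exposure 15 min at room temperature before reaction start.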
Pf growth 48h – inhibits P. falciparum growth in the first generation, 48 h; P. falciparum luciferase growth in erythrocytes, 48 h; Potency, µM (highest dose often 28.7 µM), for the others: at the highest dose activity change, negative = inhibition, hits mostly inhibitors; 310,000 compounds, 5.9% hits; note: % is set by controls: 0 for no effect and ±100 for the full control effect
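Luminescence readout; reporter = integrated firefly luciferase in P. falciparum. RBC culture at 2% hematocrit, 0.1% parasitemia final, 37 C/5% CO2; decreased signal taken as growth inhibition.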
The depositor's hits bear a star; i = inactive; ? = inconclusive; · = not tested or not shown; [ ] = remark or other dose. Compounds with a hit are over-represented: about 12% of the library has one in this group of screens. Unless noted, calls come from the whole dose curve; as a rule, active = well fitted curve in the direction sought with a large enough effect; inconclusive = small, poorly fitted or top-dose-only effect, or another doubt; inactive = no such curve, though single readings can be large; an effect the other way counts as inactive or inconclusive. Potency is the fitted concentration of half-maximal effect.

SMILES	AmpC inh no detg	Pf growth 96h	AmpC detergent	SARS PLpro yeast	Sm TGR inh	Pf growth 48h
COc1ccc(S(=O)(=O)Cc2ccc(C(=O)N3CC(C)CC(C)C3)o2)cc1 (stereo unspecified)	45%	?	?	3%	?	10%
Cc1ccc(NC(=O)CCn2c(=O)c3cccn3c3ccccc32)c(C)c1	-24%	13µM*	?	-2%	-1%	?
O=C(c1ccc(CS(=O)(=O)c2ccc(Br)cc2)o1)N1CCC2(CC1)OCCO2	-15%	i	-6%	-2%	35µM*	13%
O=C(Nc1ccc2nc3n(c(=O)c2c1)CCCCC3)C(=O)N1CCN(c2ccccc2)CC1	0%	?	-9%	1%	0%	1.3µM*
COc1ccccc1C(O)P(=O)(OC1CCCCC1)OC1CCCCC1 (stereo unspecified)	64%	-23%	-7%	-1%	-20%	?
COCC(C)NCc1ccccc1C (stereo unspecified)	-13%	12µM*	?	1%	-14%	10%
CC(CNC(=O)CCS(=O)(=O)c1ccc2c(c1)oc(=O)n2C)c1ccccc1 (stereo unspecified)	-11%	9.3µM*	3%	0%	-20%	?
COc1ccc(CCNC(=O)c2cc(-c3cc(C)cc(C)c3O)n[nH]2)cc1OC	28%	?	0%	0%	1%	?
COc1cccc(-c2cc(=O)c3cc(NC(=O)c4ccc(N(C)C)cc4)ccc3[nH]2)c1	-1%	13µM*	8%	5%	-1%	10µM*
COc1ccccc1OCc1ccc(C(=O)NCC2CCCO2)o1 (stereo unspecified)	-1%	-31%	-2%	6%	-16%	·
COc1ccccc1-c1cc(C(=O)NCc2cccs2)no1	-33%	3.7µM*	-1%	0%	9%	48%
CCCCN(C)CC(O)Cn1cc(/C=C/C(=O)c2cccs2)c2ccccc21 (stereo unspecified)	212%	4.1µM*	4%	-3%	0%	8.3µM*
COc1cc(C(C[N+](=O)[O-])c2c(-c3ccccc3)cc3ccccn23)cc(OC)c1OC (stereo unspecified)	49%	12µM*	-3%	-10%	8.9µM*	·
O=C(NCc1ccccc1)C(=O)Nc1ccc2nc3n(c(=O)c2c1)CCCCC3	·	·	0%	·	-2%	·
CCOc1ccc(CNC(=O)C2CCN(c3nc4ccccc4nc3C(F)(F)F)CC2)cc1OC	·	·	4%	·	1%	·
O=[N+]([O-])c1ccc(S(=O)(=O)NCC(c2cccnc2)N2CCc3ccccc32)cc1 (stereo unspecified)	-23%	15µM*	?	-4%	-5%	12µM*
CC(C)NS(=O)(=O)c1ccc(NC(=O)C(C)Oc2ccc(C(=O)c3ccccc3)cc2)cc1 (stereo unspecified)	-36%	2.3µM*	0%	5%	7%	?
CC(C)c1cnc2c(c1SCC(=O)c1ccc(Cl)cc1)c(=O)n(C)c(=O)n2C	·	·	-2%	·	-10%	·
CCC(=O)N1CCc2cc(S(=O)(=O)NCCC(=O)NC3CCCCCC3)ccc21	6%	?	1%	-3%	-8%	?
O=C(Nc1cccnc1)c1ccc(N2CCCC2)c([N+](=O)[O-])c1	-25%	-18%	-1%	1%	-29%	-7%
CN1C(=O)NC(c2ccccc2)C2=C1CN(c1ccc3ccccc3c1)C2=O (stereo unspecified)	1%	94%	0%	0%	-26%	39%
O=C(CSc1nc2ccccc2c(=O)n1CCCN1CCOCC1)Nc1cccc(S(=O)(=O)N2CCCCCC2)c1	262%	0.52µM*	-10%	10%	6%	0.52µM*
Cc1nnc(-c2ccccc2)c(=O)n1/N=C/c1c(O)ccc2ccccc12	-23%	4.1µM*	-7%	3.2µM*	-1%	?
CCOC(=O)C1=C(C)NC(=S)NC1c1ccc(-c2ccc(Cl)cc2)o1 (stereo unspecified)	-54%	7.4µM*	-8%	-3%	22µM*	?
C=CC(=O)N=c1sc2ccccc2n1-c1ccccc1	-12%	?	5%	-12%	40µM*	35%
SMILES	AmpC inh no detg	Pf growth 96h	AmpC detergent	SARS PLpro yeast	Sm TGR inh	Pf growth 48h
COc1cc(-c2nnc(NC(=O)CCS(=O)(=O)c3ccccc3)o2)cc(OC)c1OC	-13%	-5%	5%	2%	28µM*	-6%
CCOc1cc(-c2ccc(OC(=O)c3ccccc3F)cc2)cc(=O)c2c(C)oc(C)c12	·	·	30%	·	-15%	·
COc1ccc2[nH]c3c(c2c1)CCN1C(=O)N([C@@H](C)C(=O)NCc2ccccc2OC)C(=O)[C@]31C	33%	7.4µM*	?	-1%	-21%	4.1µM*
CC1CCCCC1NC(=O)CCn1ccc2cc(S(=O)(=O)N3CCCC3)ccc21 (stereo unspecified)	32%	?	?	-1%	-13%	?
COc1ccc(-c2nn(-c3ccccc3)cc2CO)cc1OC	5%	-12%	?	0%	0%	13µM*
CC(C(=O)O)c1ccc2c(c1)Cc1cccnc1O2 (stereo unspecified)	·	1.5µM*	·	·	·	-7%
COCC(C)NCc1cccc(OC)c1OC (stereo unspecified)	-25%	49%	?	22%	25%	55%
Cc1c(NC2=C(Cl)C(=O)N(c3ccccc3Cl)C2=O)c(=O)n(-c2ccccc2)n1C	-18%	-25%	-8%	13%	40µM*	-7%
CC1(C)Cc2c(c(N3CCOCC3)nc3sc(-c4ccc(C(=O)O)o4)c(N)c23)CO1	-3%	100%	0%	-6%	?	12µM*
Clc1ccc2c(c1)[C@H]1OCC[C@H]1[C@@H](c1ccco1)N2	-16%	?	-6%	-9%	40µM*	100%
Cc1cc(Br)cc(C)c1OCC(=O)NNC(=O)c1cccs1	0%	12µM*	?	-1%	0%	-9%
COc1ccc(CCNc2nc3c(-c4cccc(C)c4)nnn3c3ccccc23)cc1OC	·	·	-9%	·	-1%	·
Cn1c(=O)oc2cc(S(=O)(=O)N3CCc4ccccc43)ccc21	20%	16%	1%	1%	7%	?
Cc1cccc(N(CC(=O)Nc2ccccc2F)S(C)(=O)=O)c1	-2%	5.2µM*	1%	4%	-1%	·
Cc1cccc(N2CCN(C(=O)CCC(=O)N3CC(C)Oc4ccc(C)cc43)CC2C)c1 (stereo unspecified)	2%	-1%	-3%	-9%	1%	13µM*
Cc1ccc(C)n1-c1nnc(N2CCCC(C(=O)Nc3ccccc3Br)C2)s1 (stereo unspecified)	·	·	9%	·	?	·
COC(=O)c1ccccc1C(=O)c1cccc2ccccc12	-21%	0%	-14%	14%	-7%	0%

Bioassay records (PubChem BioAssay)
